Measurements reported in the supplement of paper PMC6555819.

How the values were obtained:
Assay in all cases: PBM binding z-score (relative to random genomic background probes); higher = stronger binding; sequences stand for … in GC…GCGATTGACAGCGTAGAATGAAGG
[1] = test system: FXR:RXRa (NR concentration 270 nM, RXRa partner concentration 90 nM)
Method in brief: (§1)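 Custom Agilent 4×180K protein-binding microarrays carried double-stranded probes. Their 34-nt variable regions held direct-repeat seeds, single-nucleotide variants, half-site ablations and random human genomic background sequences. Arrays were incubated 1 h with ligand-free nuclear receptor dimers in PBS pH 7.4, 2% milk, 0.02% Triton X-100, 1 mM DTT, 0.2 mg/mL BSA and 0.4 mg/ml salmon testes DNA. Antibodies against each partner (one per run) detected binding, and scanned fluorescence was regression-normalized. Binding z-scores use random background probes as reference.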

[2] = test system: LXRa:RXRa (NR concentration 270 nM, RXRa partner concentration 90 nM)
Method in brief: as §1

[3] = test system: LXRa homodimer (NR concentration 270 nM)
Method in brief: as §1

[4] = test system: LXRb:RXRa (NR concentration 270 nM, RXRa partner concentration 90 nM)
Method in brief: as §1

[5] = test system: LXRb homodimer (NR concentration 270 nM)
Method in brief: as §1

[6] = test system: PPARa:RXRa (NR concentration 270 nM, RXRa partner concentration 90 nM)
Method in brief: as §1

[7] = test system: PPARg:RXRa (NR concentration 180 nM, RXRa partner concentration 90 nM)
Method in brief: as §1

[8] = test system: PPARg:RXRa 270nM:90nM, anti-RXR (NR concentration 270 nM, RXRa partner concentration 90 nM)
Method in brief: as §1

[9] = test system: PPARg:RXRa 30nM:10nM, anti-RXR (NR concentration 30 nM, RXRa partner concentration 10 nM)
Method in brief: as §1

[10] = test system: PPARg:RXRa 90nM:30nM, anti-RXR (NR concentration 90 nM, RXRa partner concentration 30 nM)
Method in brief: as §1

Sequence | PBM binding z-score [1] | PBM binding z-score [2] | PBM binding z-score [3] | PBM binding z-score [4] | PBM binding z-score [5] | PBM binding z-score [6] | PBM binding z-score [7] | PBM binding z-score [8] | PBM binding z-score [9] | PBM binding z-score [10]
GCTGGTAGGTCAACTGATGGTCAGCTAAAGCTCG | 4.7 | 3.62 | 0.696 | 2.66 | 0.322 | 4.64 | 4.59 | 4.72 | 1.84 | 3.71
TCATATAGGTAATGGTGAAAGTCGAACGATATGA | -0.32 | 0.417 | -0.0652 | 0.263 | -0.188 | 1.22 | 1.43 | 2.42 | 3.89 | 3.12
CTCGGAAGGTCGGTTGAGGTGAGTATACGGATAA | 2.43 | 0.338 | -0.673 | 0.113 | -0.399 | 1.01 | -0.0465 | -0.0669 | -0.473 | -0.159
ATCTCCAGGTAAAGTTCAGTGAAAGATCGATAGA | 1.54 | 2.1 | 1.98 | 1.55 | 1.25 | 2.02 | 1.2 | 2.62 | 1 | 1.91
TCAGACAGGTGAAGGTAACTCGGGTACGCAGTCG | 1.07 | 2.93 | 0.00206 | 1.44 | -0.167 | 1.46 | 0.656 | 2.33 | 3.89 | 3.22
TATACAGGGTCAAAGGCCATAGTACGAATGTCGA | 7.3 | 6.15 | 2.85 | 5.09 | 2.38 | 6.27 | 9.09 | 7.76 | 6.42 | 8.54
TCATATAGGTAAATGCTAGGAGAAAGTCCGATCT | 0.665 | 0.615 | 0.0582 | 0.346 | 0.0208 | 0.892 | 0.807 | 2.25 | 3.95 | 3.15
CATACAGAGTCAGCTAGGCCAGAGTAGGGACGGC | -0.451 | -0.383 | -0.608 | -0.891 | -0.106 | -0.478 | 0.472 | -0.324 | -0.369 | -0.479
GGAACGAGGGCAAACTTGATAGCATCTGTCGACG | 1.14 | 0.523 | -0.0239 | 0.598 | -0.25 | 2.18 | 1.54 | 1.87 | 0.362 | 1.16
CGAACTAGGTCATTGCCAGGACAGTGAATAGTAA | 3.98 | 2.75 | 0.491 | 1.6 | -0.019 | 4.39 | 6.96 | 6.06 | 3.25 | 5.51
TAGCCTAGGTCATGCGGGCCAGTATTGTGTCGGC | 3.83 | 2.94 | 0.0608 | 1.71 | -0.269 | 3.48 | 1.84 | 2.13 | 0.0531 | 1.17
CGTCAAAGTTCAAGGTAACGTATCAGAAAGCAGC | 5.57 | 5.5 | 2.87 | 3.2 | 1.15 | 4.61 | 4.11 | 5.03 | 1.86 | 3.65
CCTGCTAGGTCATGGTCGGCTAATCTACAGTATG | 3.56 | 2.8 | -0.0293 | 1.91 | -0.492 | 3.56 | 2.32 | 2.78 | 0.716 | 1.99
TGTCAAAGTTCACAGGTAACGTAAGTATCCACAC | 6.59 | 5.87 | 3.37 | 4.04 | 1.49 | 6.02 | 8.64 | 7.43 | 5.54 | 7.12
ATATGTAGGTTACATCCGGGTCCTTCAGGCTATG | 0.21 | 1.72 | 0.152 | 0.684 | 0.758 | 3.17 | 5.07 | 4.1 | 2 | 3.63
TCTCGTTGGTCACGGAGGTCACACACGACGGGTA | 3.3 | 3.62 | 1.88 | 3.75 | 1.11 | 3.85 | 2.5 | 3.71 | 2.93 | 3.47
CCGAGTAGGTTAAGGGGCATTCAGGCAACGGTGA | 0.765 | 0.894 | -0.155 | 1.02 | -0.297 | 3.51 | 6.06 | 6.42 | 4.16 | 6.65
CAAACTAGGTCAAGGTCAACGTCGGTTTGTGCCA | 6.57 | 5.33 | 3.32 | 4.35 | 0.922 | 6.21 | 9.59 | 8.11 | 6.56 | 8.58
CGTTCAAGGTCAGCAGGTCAGTGAAAGCGACGTG | 6.5 | 4.34 | 0.93 | 3.38 | 0.134 | 5.37 | 5.07 | 5.47 | 1.95 | 4.09
TCGTGTAGATCAAGCAGGTTAAGAAAGCCTGAGT | 0.141 | 0.107 | -0.392 | 0.143 | -0.921 | 0.588 | -0.429 | 0.747 | 2.07 | 1.61
AGAATGAGGGTATACGTAGATCAGGGAAGAAAGT | 0.101 | 0.0157 | -0.0552 | -0.0551 | -0.229 | 0.333 | 0.755 | 0.72 | 0.337 | 0.51
TCATATAGGTACAAGGTGAAAGTCGGTGTGGTAA | 0.883 | 1.08 | 0.335 | 1.18 | 0.0749 | 3.3 | 4.66 | 5.75 | 5.85 | 6.21
ATATGTAGGTTACATCCGGGTCATTCACGCTATG | 2.44 | 4.66 | 1.9 | 3.31 | 1.26 | 4.8 | 6.27 | 5.48 | 2.76 | 4.79
TAGCCTAGGTCATGGGGGCCAGTATAGTGTCGGC | 4.96 | 4 | 0.742 | 4.86 | 5.38 | 4.64 | 4.04 | 4.26 | 1.09 | 3.11

Sequence | PBM binding z-score [1] | PBM binding z-score [2] | PBM binding z-score [3] | PBM binding z-score [4] | PBM binding z-score [5] | PBM binding z-score [6] | PBM binding z-score [7] | PBM binding z-score [8] | PBM binding z-score [9] | PBM binding z-score [10]
CTCGAAAGGTCGGTTGAGGTGAGTATCCGGATAA | 2.5 | 1.81 | -0.338 | 1.44 | 0.0486 | 2.71 | 0.0243 | 1.33 | -0.0688 | 0.975
AGAATGAGGTTCAGATCAGGGAAACAGAATACAT | 0.604 | 0.299 | -0.377 | 0.614 | -0.379 | 1.14 | 0.585 | -0.121 | 0.313 | 0.345
GGAACGAGGGCATTCGAGTTGATAGCTTGGCGAT | 1.76 | 1.65 | -0.471 | 0.207 | -0.992 | 1.36 | 0.667 | 0.802 | -0.342 | 0.275
AGTCAAAATTCATCTAGGTAACGTAAGATATGCT | -0.194 | -0.373 | -0.0496 | -0.0959 | -0.222 | 0.0588 | 1.19 | 0.183 | 0.359 | 0.0171
AGTCAAAGTTCAGGACGAGGTAACATAAAGCACG | 4.23 | 4.01 | 1.38 | 2.25 | 0.512 | 3.45 | 4.84 | 4.91 | 2.27 | 4.16
CAGCCTAGGTCAGAGCCAGTATAGGAGGAACGTT | 1.65 | 0.992 | -0.0153 | 0.607 | -0.514 | 1.69 | 0.786 | 0.566 | -0.211 | 0.234
CCTTACGGGTCAAGGTTATGGCACGGGTGGTACG | 5.49 | 3.7 | 0.0981 | 2.81 | -0.233 | 4.86 | 4.26 | 4.73 | 1.8 | 3.51
ATCTCTAGGTAAAGTTCAGTGCAAGATCGATAGA | 1.53 | 2.29 | 2.02 | 1.43 | 0.722 | 2.52 | 3.48 | 4.48 | 2.63 | 4.43
CAAACTAGGTCACGAAAGGTCAGAGTCGAATGAC | 6.76 | 7.61 | 5.28 | 6.37 | 1.23 | 5.96 | 10.3 | 7.74 | 6.9 | 8.34
AATACAGGGTCACTAGACCAGAGTAGGTACGAAT | 5.74 | 4.72 | 0.962 | 3.65 | 0.659 | 5.33 | 6.24 | 5.76 | 2.72 | 4.31
CCGACTGGGGCATAAGGTTACCATAAGCCAGCCC | 0.197 | 1.68 | -0.354 | 0.645 | -1.33 | 1.75 | 2.29 | 3.15 | 0.853 | 2.5
GCTACTTGGTCAGTAAAAGGTCACACACCGGTCG | 3.65 | 4.51 | 4.98 | 4.37 | 1.61 | 4.59 | 3.39 | 4.65 | 2.3 | 4.1
CCTTACGGGTCAAGGGTATAGCACGGGTGGTACG | 5.14 | 3.24 | -0.107 | 2.59 | -0.218 | 5.12 | 5.03 | 5.23 | 2.3 | 4.37
TCTTGTAGATCAGTAGAGGTTAAGAAAGTGCGCT | 0.847 | 3.26 | 0.497 | 1.64 | -0.181 | 1.44 | -0.271 | 1.56 | 2.48 | 2.12
CGAACTAGGTCATTGACAGGACAGTGATTAGTAA | 4.44 | 3.04 | 0.786 | 2 | -0.0597 | 4.69 | 7.36 | 6.17 | 3.71 | 6.08
CCTACTGGGCCATTCAGAGCTCATTGATCATATG | -0.592 | -0.786 | -0.476 | -0.728 | -0.785 | 0.169 | 0.223 | 0.0807 | -0.459 | -0.224
ATCTCTAGGTAACAAGTTCCGTGAAAGAGAGGAC | 0.25 | -0.0278 | 0.209 | 0.0127 | 0.506 | 0.431 | 0.903 | 1.28 | 0.68 | 1.07
ACTCGTTGGTCAGCTGAGGTCACACACAATTCGG | 3.88 | 3.44 | 2.55 | 3.61 | 0.51 | 3.65 | 1.26 | 1.84 | 0.425 | 1.25
ATCTCTAGGTAACCAGTTCAGTGAAAGAGAGGAC | 0.76 | 0.635 | 0.481 | 0.706 | 1 | 1.26 | 1.06 | 1.24 | 0.669 | 0.873
ACTATTAGTTGACTTAGGGCGACCGATACGACGC | 0.233 | -0.0475 | -0.0351 | -0.0198 | 0.794 | -0.104 | 0.88 | 0.00253 | 0.295 | 0.183
GGAACGAGGGCATTCGAGATGATAGCATGGCGAT | 0.866 | 0.444 | -0.191 | -0.035 | -0.591 | 1.38 | 1.36 | 0.68 | 0.253 | 0.521
CGTCCAAGGTCATAGGAGGTCAGTCAAGACAGAT | 7.64 | 7.59 | 5.22 | 6.59 | 0.88 | 5.87 | 5.47 | 5.75 | 2.45 | 4.47
GGAACGAGGGCATAGTTGATAGCATCTGTCGACG | 0.364 | 0.0828 | -0.66 | 0.126 | -0.441 | 2.33 | 3.64 | 5 | 2.9 | 4.54
TGTCAAAGTTCCAAGGTAACGTAAGTATCCACAC | 0.32 | 0.139 | -0.0669 | 0.284 | 0.0682 | 0.321 | 0.758 | 1.18 | 0.448 | 1.04
